From PubChem
An excerpt weighted towards active compounds, which were near 4.1% of everything screened.
AmpC inh detg = qHTS Inhibitors of AmpC Beta-Lactamase (assay with detergent); AmpC hydrolysis of nitrocefin, absorbance 480 nm, 0.01% Triton; Potency, µM (highest dose often 114 µM), without a hit: at the highest dose activity change, negative = inhibition, actives largely listed as inhibitors; 0.041% of 370,000 active; AID 485294, 2010;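 further: 0% = no-compound wells and -100% = no-enzyme wells; nearly all actives have a fitted effect of over 25% in size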
Target sequence (P00811 whole entry, looked up): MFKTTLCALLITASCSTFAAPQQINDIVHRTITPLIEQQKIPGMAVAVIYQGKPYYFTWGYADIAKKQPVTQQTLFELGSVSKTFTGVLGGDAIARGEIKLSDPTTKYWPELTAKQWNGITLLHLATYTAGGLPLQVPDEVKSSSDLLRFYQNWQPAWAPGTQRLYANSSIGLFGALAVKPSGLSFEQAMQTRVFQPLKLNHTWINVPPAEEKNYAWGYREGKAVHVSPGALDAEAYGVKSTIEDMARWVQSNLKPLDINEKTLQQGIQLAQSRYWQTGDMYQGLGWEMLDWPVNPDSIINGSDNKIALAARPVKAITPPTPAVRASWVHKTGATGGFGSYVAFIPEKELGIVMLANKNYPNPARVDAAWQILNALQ
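AmpC (5.3 nM in the dispensed reagent) in 20 mM phosphate pH 7.0 with 0.01% (detergent screen) or 0.0001% Triton X-100 was preincubated with compounds for 15 min at room temperature. Nitrocefin was then added from an 800 uM solution, and hydrolysis was followed at 480 nm.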
AMA1-RON2 inh = qHTS for Inhibitors of AMA1-RON; Towards Development of Antimalarial Drug Lead: Primary Screen; Plasmodium falciparum AMA1 (3D7) - RON2 peptide interaction; AlphaScreen AMA1-biotinylated RON2 peptide binding; Potency, µM (doses to about 58.2 µM), for the others: at the top dose activity change, negative = inhibition, usual class: inhibitors; 0.2% of 360,000 active;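 further: 0% = vehicle wells and -100% = peptide control; nearly all actives have a fitted effect of over 45% in size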
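AMA1 (3D7) with his tag at 25 nM final met compounds first, then biotinylated RON2 peptide at 25 nM; detection used donor plus acceptor beads, 10 µg/mL apiece, read by AlphaScreen after 30 min at room temperature.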
AmpC inh no detg = qHTS Inhibitors of AmpC Beta-Lactamase (assay without detergent). 0.52% of 330,000 active. AID 485341, 2010. AmpC nitrocefin hydrolysis, absorbance 480 nm, 0.0001% Triton. Potency, µM (top dose mostly 57.1 µM), without a hit: at the top dose activity change, negative = inhibition, hits mostly inhibitors;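 further: plate controls were no compound for no effect and no enzyme for full effect; nearly all actives have a fitted effect of over 20% in size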
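AmpC (5.3 nM in the dispensed reagent) in 20 mM phosphate pH 7.0 with 0.01% (detergent screen) or 0.0001% Triton X-100 was preincubated with compounds for 15 min at room temperature. Nitrocefin was then added from an 800 uM solution, and hydrolysis was followed at 480 nm.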
FMDV antiviral = High Throughput Screening for Foot and Mouth Disease Virus Antivirals | FMDV antiviral cell-based qHTS | Potency, µM (titrated, usually from 57.9 µM), inactives show at the highest dose activity change, negative = inhibition, actives largely listed as inhibitors | 1.2% of 410,000 active; calls by dose curve; tested in HEK293T cells; further: read-out not given here; nearly all actives have a fitted effect of over 45% in size
Sm TGR inh = qHTS Assay for the Inhibitors of Schistosoma Mansoni Peroxiredoxins; Schistosoma mansoni thioredoxin glutathione reductase (TGR), Q962Y6; purified TGR, DTNB reduction, TNB absorbance 405 nm; Potency, µM (top dose mostly 114 µM), without a hit: at the highest dose activity change, negative = inhibition, usual class: inhibitors; 3% of 360,000 active; AID 485364, 2010; further: nearly all actives have a fitted effect of over 60% in size
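TGR 20 nM + NADPH 100 uM (dispensed conc.), cpd preinc 15 min RT; start with NADPH (500 uM addition) then DTNB (15 mM addition). Kinetic TNB absorbance, 405 nm filter. Four-parameter Hill fit across titration.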
Numbers without * were called inactive; ? = inconclusive; . = no result given; [ ] = dose if it differs, or a comment. Unless noted, the call rests on the fitted dose curve; in most records, active means well fitted curve in the direction sought with a large enough effect; inconclusive means small, poorly fitted or top-dose-only effect, or another doubt; inactive means no such curve, though single readings can be large; an effect the other way counts as inactive or inconclusive. Unless noted, on the % scale 0 is the no-effect control and ±100 the full control effect; potency means the concentration at half of the fitted maximal effect.

SMILES | AmpC inh detg | AMA1-RON2 inh | AmpC inh no detg | FMDV antiviral | Sm TGR inh
COCc1c(C(=O)Nc2ccc3nc(N4CCOCC4)sc3c2)oc2ccccc12 | 2.6% | 13.7% | 138.5% | 25.1µM* | -12.2%
Cc1ccc(C(=O)N(Cc2cc3cc4c(cc3nc2N2CCOCC2)CCC4)CC2CCCO2)cc1 (centres undefined) | . | . | . | 25.2% | .
Cc1cc(Br)cn2c(Cc3ccsc3)c(-c3ccco3)nc12 | . | ? | . | 35.5µM* | .
CN(C)CCNC(=O)/C(=C/c1ccc(-c2cccc([N+](=O)[O-])c2)o1)NC(=O)c1ccccc1 | -0.3% | -8.5% | 28.9% | -28.8% | 3.6%
CCC(=O)[C@@H](C)[C@@H](OC(C)=O)[C@H](C)C[C@@H](C)[C@H]1OC(=O)C[C@@]2(O)CC=C(C)C(O2)C(C)=CCCC[C@H](O[C@H]2C[C@@H](OC(N)=O)[C@H](OC(C)=O)[C@@H](C)O2)C=C[C@H](C)C[C@H]1C | . | 3.3% | . | -28.7% | .
O=C(Nc1cccc(Cl)c1)c1cc(S(=O)(=O)N2CCCc3ccccc32)ccc1F | -2.7% | . | . | -12.8% | -2.8%
CCNc1oc(-c2ccccc2F)nc1S(=O)(=O)c1ccccc1 | 1.1% | -17.5% | -29.0% | -5.8% | 39.8µM*
Cc1cc(C)cc(NC(=O)COC(=O)COc2cccc3c2OC(C)(C)C3)c1 | ? | -2.5% | 35.5µM* | -7.6% | 3.0%
COc1ccc(CNc2ncnc3c2c(-c2ccccc2)cn3-c2ccc(C)c(Cl)c2)cc1 | -4.6% | . | . | -27.4% | -3.9%
Cn1nc(-c2ccccn2)nc2c(=O)n(C)c(=O)nc1-2 | -8.2% | 8.91µM* | -14.6% | 1.26µM* | ?
CC1(C)OC2CC3C4CC(F)C5=CC(=O)C=C[C@@]5(C)[C@@]4(F)C(O)C[C@@]3(C)[C@]2(C(=O)CO)O1 (some centres undefined) | . | . | . | 4.9% | .
CCCCc1c(-c2ccccc2OC)ncn1CCc1ccccc1OC | . | -18.6% | . | 22.4µM* | .
O=C(NNc1ccccc1)c1ccccc1 | . | -2.7% | . | -6.9% | .
OC1(c2ccc3c(c2)CN(Cc2ccco2)CCO3)CCN(c2ccccc2F)CC1 | . | . | . | -14.4% | .
COC(=O)c1ccc(CN2CCOc3ccc(C(O)c4cccnc4)cc3C2)cc1 (centres undefined) | . | . | . | -25.5% | .
Oc1[nH]c2ccccc2c1N=NC(=S)N1CCOCC1 | 2.2% | -48.1% | -27.2% | ? | -18.6%
Cc1cc(C)c2c(=O)n(CC(=O)Nc3ccc(Cl)cc3)sc2n1 | -13.2% | 15.9% | ? | ? | ?
O=C(NCCN1CCC(n2c(=O)[nH]c3ccccc32)CC1)c1ccc(C(F)(F)F)cc1C(F)(F)F | . | -5.0% | . | 20µM* | .
COc1ccc(N2CCN(CC(=O)c3ccc(Cl)cc3)CC2)cc1 | -8.8% | -3.7% | 3.8% | 20.4% | 11.2µM*
CCCC[C@]12Cc3cc(C#N)ccc3C(O1)c1c(cc(-c3ccccc3)oc1=O)O2 | -10.3%[22.9 µM] | . | -26.4%[11.4 µM] | . | ?
Cc1cc(C)n2nc3nc(N4CCCCC4)nc(-c4ccco4)c3c2n1 | 5.7% | ? | 24.5% | 0.0% | 1.41µM*
Cc1cc(NC(=O)CCc2nc3cccnc3n2-c2ccccc2)ccc1Br | 1.1% | . | . | ? | -3.7%
CC(C)CCn1c(NCCc2ccccc2)nc2c1c(=O)n(C)c(=O)n2C | 6.3% | -8.9% | 34.3% | 20µM* | -1.9%
COc1ccc(N2C(=O)[C@@H]3C(c4cccnc4)=NO[C@@H]3C2=O)cc1 | 4.3% | -11.8% | -16.7% | -2.1% | 7.08µM*
O=C(Nc1nc2ccccc2[nH]1)c1ccc(OC(F)F)cc1 | -3.7% | 104.8% | -33.3% | 12.6µM* | 0.9%
SMILES | AmpC inh detg | AMA1-RON2 inh | AmpC inh no detg | FMDV antiviral | Sm TGR inh
O=C1NC(=O)[C@@H]2C3c4ccccc4C=CN3[C@H](C(=O)c3cccs3)[C@H]12 (some centres undefined) | -10.5% | . | -22.3% | . | -33.4%
CCN1CCC(N2CCN(c3ccc(Cl)cc3)CC2)CC1 | -18.4% | 1.5% | -9.3% | -5.7% | -6.0%
CCOC(=O)N1CCC(NC(=O)CS(=O)Cc2nc(-c3ccccc3C)oc2C)CC1 (centres undefined) | 3.4% | -13.2% | 75.8% | -18.8% | 12.6µM*
Cc1ccc(NC2=C/C(=N/S(=O)(=O)c3cccs3)c3ccccc3C2=O)cc1 | -5.3% | -14.9% | -30.0% | 7.94µM* | -19.4%
O=C1ON=C(c2cccc([N+](=O)[O-])c2)/C1=C/c1ccc(O)cc1 | ? | -24.8% | -28.8% | ? | 10µM*
CC(=O)Nc1ccc(NC(=O)COc2cccc3c2OC(C)(C)C3)cc1 | -1.2% | -1.0% | -4.9% | -0.3% | 6.8%
